In PubChem BioAssay (NCATS):
“And” between values parts separate entries of the source, which are not always exact repeats. Identical values can stand only once. Inconclusive results are not listed. The source made the active and inactive calls. Unless noted, calls follow the shape of the dose curve; as a rule, active = well fitted curve in the direction sought with a large enough effect; inconclusive = small, poorly fitted or top-dose-only effect, or another doubt; inactive = no such curve, though single readings can be large; an effect the other way counts as inactive or inconclusive.

What was measured:
[1] = target: Voltage-gated inwardly rectifying potassium channel KCNH2 (Homo sapiens) (UniProt Q12809); test: qHTS Assay for Small Molecule Inhibitors of the Human hERG Channel Activity (AID 588834);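 also: top concentration of the series differs between compounds; % is scaled to controls: 0 for no effect and ±100 for the full control effect; lower thallium flux fluorescence means stronger hERG block; nearly all actives have a fitted effect of over 50% in size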
Outline: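 Step 1: BacMam hERG transduction of U2OS, 4 hrs RT. Step 2: overnight 37 °C, plate 2000 cells/well, 4 hr. Step 3: FluxOR load, compound 10 min, stimulate, read fluorescence.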

[2] = qHTS assay for small molecule activators of the p53 signaling pathway (AID 651743; active = well fitted activation curve with a large enough effect in the signal ratio, not every such curve was filed as active; the % refers to the signal ratio; also: series mostly up to about 92 µM; % of control where 0% means no effect); conditions: HCT-116 p53RE-bla, beta-lactamase FRET ratio, 16 h; activation: hits give high values
Outline: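 After 16 hours compound treatment at 37 C, HCT-116 cells stably expressing p53RE-driven beta-lactamase were loaded with LiveBLAzer B/G FRET substrate for 2 hours at room temperature. Fluorescence intensity served as the p53 activation read-out.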

[3] = qHTS assay for small molecule activators of the nuclear factor-kappa B (NF-kB) signaling pathway (AID 651749; active = well fitted activation curve with a large enough effect in the signal ratio; the % refers to the signal ratio; also: series mostly up to about 77 µM; % of control where 0% means no effect); conditions: NF-kB-bla ME-180 cells, beta-lactamase FRET ratio, 16 h; activation: hits give high values
Outline: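 Activation measured after 16 hr compound treatment at 37C, 5% CO2, of 2,000 ME-180 cells/well stably expressing an NF-kB response element–driven beta-lactamase reporter, via FRET-disruption fluorescence.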

[4] = qHTS assay for small molecule disruptors of the mitochondrial membrane potential - 1 hr assay (AID 651754; calls by dose curve; also: % is scaled to controls: 0 for no effect and ±100 for the full control effect; nearly all actives have a fitted effect of over 35% in size)
Outline: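 Loss of mitochondrial potential shifts the cationic dye from red mitochondrial aggregates to green cytoplasmic monomers. Cells (HepG2) are treated with compound for 1 hr before a 30 min dye incubation at 37C.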

[5] = qHTS assay for small molecule disruptors of the mitochondrial membrane potential - 5 hr assay (AID 651755; calls by dose curve; also: % is scaled to controls: 0 for no effect and ±100 for the full control effect; nearly all actives have a fitted effect of over 40% in size)
Outline: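 Membrane-potential dye readout: red aggregate (540 ex/590 em) versus green monomer (490 ex/535 em) fluorescence after 30 min dye loading, following 5 hr compound exposure at 37C of overnight-plated HepG2 cells.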

[6] = target: Tumor necrosis factor (Homo sapiens) (UniProt P01375); test: qHTS assay to identify small molecules that stimulate Tumor Necrosis Factor-alpha (TNF-alpha) secretion (AID 651757; active = well fitted curve in the direction sought with a large enough effect in the signal ratio; the % refers to the signal ratio; also: 0% is about no effect)
Outline: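 Human monocytic THP-1 cells are plated, treated with compound and held at 37 C for 17 hrs. Labeled anti-TNF-alpha antibody mixture is then added; after 3 hr at room temperature, TR-FRET signal reports secreted TNF-alpha.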

[7] = qHTS assay for environmental chemicals that activate the Aryl hydrocarbon Receptor (AhR) signaling pathway (AID 651777); conditions: 1A2-DRE human hepatoma cells, luciferase, 24 h; activation: hits give high values; also: % of control where 0% means no effect; nearly all actives have a fitted effect of over 15% in size
Outline: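 Luminescence (One-Glo, 30 min, room temperature) reports AhR-driven luciferase in stably transfected human hepatoma cells bearing DRE and CYP1A2 promoter. Cells (1,200/well) were treated with compound for 24 hr at 37 C in qHTS format.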

[8] = target: Peroxisome proliferator-activated receptor alpha (Homo sapiens) (UniProt Q07869); test: qHTS assay for small molecule agonists of the peroxisome proliferator-activated receptor alpha (PPARalpha) signaling pathway (AID 651778); conditions: PathHunter PPARalpha complementation, chemiluminescence, 6 h; hits give high values; also: % of control where 0% means no effect
Outline: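 Chemiluminescence from complemented enzyme reported PPARalpha activation in cells after 6 hr of compound treatment at 37 C. The detection reagent was incubated for 60 min at room temperature, and compounds were scored as agonists.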

[9] = target: Nuclear receptor ROR-gamma (Homo sapiens) (UniProt P51449); test: qHTS assay for small molecule antagonists of the retinoid-related orphan receptor gamma (ROR-gamma) signaling pathway (AID 651802);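 also: CHO cells with doxycycline-induced ROR-gamma expression; series mostly up to about 92 µM; % is scaled to controls: 0 for no effect and ±100 for the full control effect; nearly all actives have a fitted effect of over 60% in size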
Outline: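 Steps: cells dispensed; compound or DMSO transferred by pin tool; doxycycline added to induce the ROR response element-driven luciferase; plates held 16hr at 37C; ONE-Glo added and luminescence measured.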

[10] = qHTS assay for small molecule agonists of the antioxidant response element (ARE) signaling pathway measured by Nrf2-dependant transcriptional activity (AID 720636; active = well fitted curve in the direction sought with a large enough effect in the repeat runs; an effect the other way counts as inactive or inconclusive; also: % of control where 0% means no effect)
Outline: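 Nrf2-dependent transcription read as ONE-Glo luciferase signal from ARE-luc HepG2 reporter cells after 16 hr compound treatment at 37 C, 5% CO2, in assay medium with 1% dialyzed FBS.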

[11] = qHTS assay for small molecule antagonists of the retinoid-related orphan receptor gamma (ROR-gamma) signaling pathway - cell viability counter screen (AID 720652; active = well fitted curve in the direction sought with a large enough effect in the repeat runs; an effect the other way counts as inactive or inconclusive;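 also: CHO reporter cells with doxycycline-induced ROR-gamma expression; series mostly up to about 92 µM; compound exposure lasted 16 hr before ATP read; % is scaled to controls: 0 for no effect and ±100 for the full control effect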)
Outline: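 Steps: seed CHO cells bearing TET-inducible ROR and ROR response element-luciferase; rest 5 hr at 37 C; add compound, then doxycycline; incubate 16 hr; add CellTiter-Glo and read luminescence as ATP-based viability.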

[12] = qHTS assay for small molecule agonists of the antioxidant response element (ARE) signaling pathway measured by Nrf2-dependant transcriptional activity - cell viability counter screen (AID 720653; active = well fitted curve in the direction sought with a large enough effect in the repeat runs; an effect the other way counts as inactive or inconclusive; also: % is scaled to controls: 0 for no effect and ±100 for the full control effect); conditions: ARE-bla HepG2 viability, CellTiter-Glo ATP luminescence, 16 h; max response: hits give low values
Outline: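 Cytotoxicity counter screen: intracellular ATP quantified by CellTiter-Glo luminescence in the same ARE-bla HepG2 plates, after 16 h compound exposure and a 2 h beta-lactamase substrate step.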

[13] = qHTS assay for cell viability of HEK293 cells (AID 743288); conditions: ATP luminescence (CellTiter-Glo), 18 h; max response: hits give low values; also: % is scaled to controls: 0 for no effect and ±100 for the full control effect; nearly all actives have a fitted effect of over 50% in size
Outline: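 Viable-cell counts were inferred from luciferase-based ATP content in HEK293 cells seeded at 2,000/well, pre-incubated ≥5 h, then dosed with DMSO-solubilised compounds for 18 h at 37 C.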

[14] = qHTS assay for cell viability of the p53RE-bla HCT-116 cell line (AID 743292); also: % is scaled to controls: 0 for no effect and ±100 for the full control effect; nearly all actives have a fitted effect of over 55% in size
Outline: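 ATP-based luminescent viability (CellTiter-Glo, 30 min RT) after 16 h compound treatment at 37 C of p53RE-bla HCT-116 cells, seeded at 4,000 cells/well and rested 5 h before dosing.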

[15] = qHTS for Inhibitors of the Functional Ribonucleoprotein Complex (vRNP) of Lassa (LASV) Arenavirus: LASV Primary Screen - GLuc reporter signal (AID 1347082; calls by dose curve; tested in HEK293 reporter line; also: series mostly up to about 57 µM; % is scaled to controls: 0 for no effect and ±100 for the full control effect; nearly all actives have a fitted effect of over 60% in size)
[16] = qHTS for Inhibitors of the Functional Ribonucleoprotein Complex (vRNP) of Lassa (LASV) Arenavirus: Viability assay - alamar blue signal for LASV Primary Screen (AID 1347083; calls by dose curve; tested in HEK293 reporter line; also: series mostly up to about 57 µM; % is scaled to controls: 0 for no effect and ±100 for the full control effect; nearly all actives have a fitted effect of over 80% in size)
[17] = qHTS for Inhibitors of the Functional Ribonucleoprotein Complex (vRNP) of Lymphocytic Choriomeningitis Arenaviruses (LCMV): Viability assay - alamar blue signal for LCMV Primary Screen (AID 1347085; calls by dose curve; tested in HEK293 reporter line; also: series mostly up to about 57 µM; % is scaled to controls: 0 for no effect and ±100 for the full control effect; nearly all actives have a fitted effect of over 80% in size)
[18] = target: Nucleoprotein (Lymphocytic choriomeningitis virus (strain Armstrong)) (UniProt P09992); test: qHTS for Inhibitors of the Functional Ribonucleoprotein Complex (vRNP) of Lymphocytic Choriomeningitis Arenaviruses (LCMV): LCMV Primary Screen - GLuc reporter signal (AID 1347086; calls by dose curve; also: series mostly up to about 57 µM; % is scaled to controls: 0 for no effect and ±100 for the full control effect; nearly all actives have a fitted effect of over 70% in size)
[19] = Primary qHTS for Huh7 cytotoxicity: counterscreen for inhibitors of MERS-S pseudotyped particle cell entry (AID 1479147; calls by dose curve; also: % is scaled to controls: 0 for no effect and ±100 for the full control effect); conditions: outcome: dose series up to 57.1 µM unless noted
[20] = Primary qHTS for inhibitors of MERS-S pseudo-typed particle cell entry (AID 1479149; calls by dose curve; also: nearly all actives have a fitted effect of over 60% in size)
[21] = Primary qHTS for Vero E6 cytotoxicity: counterscreen for inhibitors of SARS-S pseudo-typed particle cell entry (AID 1479150; calls by dose curve; also: % is scaled to controls: 0 for no effect and ±100 for the full control effect); conditions: outcome: dose series up to 57.1 µM unless noted
[22] = Cytotoxicity counterscreen for inhibitors of SARS-CoV-2 cell entry (AID 1645845; calls by dose curve; also: nearly all actives have a fitted effect of over 50% in size)
Outline: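 ATP-content luminescence (ATPLite 1step, 15 min RT) read after 48 h compound exposure of Expi293F cells stably expressing human ACE2; normalized to cells-only wells and media-only wells.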

[23] = target: Glutathione peroxidase 1 (Homo sapiens) (UniProt P07203); test: Primary qHTS Assay for Inhibitors of Recombinant Selenoprotein Glutathione Peroxidase 1 (GPX1) (AID 1845191); also: nearly all actives have a fitted effect of over 65% in size
Outline: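 NADPH consumption tracked by fluorescence at 340/450 nm between t=0 and t=15 min, room temperature. Final mix: 10 nM GPX1, 100 nM glutathione reductase, 1 mM GSH, 0.5 mM NADPH, 0.5 mM cumene hydroperoxide, 0.01% BSA; 30 min compound–enzyme preincubation.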

[24] = target: Phospholipid hydroperoxide glutathione peroxidase GPX4 (Homo sapiens) (UniProt P36969); test: Primary qHTS Assay for Inhibitors of Recombinant Selenoprotein Glutathione Peroxidase 4 (GPX4) (AID 1845192); also: nearly all actives have a fitted effect of over 65% in size
Outline: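 NADPH consumption followed by fluorescence at 340/450 nm, t=0 and after 15 min at room temperature. Reaction started with cumene hydroperoxide (0.5 mM final) after 30 min compound–GPX4 preincubation; final 200 nM GPX4, 100 nM GR, 1 mM GSH, 0.5 mM NADPH.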

[25] = target: Nuclear receptor subfamily 1 group I member 2 (Rattus norvegicus) (UniProt Q9R1A7); test: qHTS assay for small molecule activators of the rat pregnane X receptor (rPXR) signaling pathway (AID 651751; call rule not given here; also: 0% is about no effect); conditions: rPXR reporter cells, luciferase (One-Glo), 24 h
[26] = qHTS assay for small molecule activators of the human pregnane X receptor (PXR) signaling pathway (AID 720659; call rule not given here; also: 0% is about no effect)

Peroxisome proliferator-activated receptor alpha (Homo sapiens), sequence (Q07869 whole entry, looked up): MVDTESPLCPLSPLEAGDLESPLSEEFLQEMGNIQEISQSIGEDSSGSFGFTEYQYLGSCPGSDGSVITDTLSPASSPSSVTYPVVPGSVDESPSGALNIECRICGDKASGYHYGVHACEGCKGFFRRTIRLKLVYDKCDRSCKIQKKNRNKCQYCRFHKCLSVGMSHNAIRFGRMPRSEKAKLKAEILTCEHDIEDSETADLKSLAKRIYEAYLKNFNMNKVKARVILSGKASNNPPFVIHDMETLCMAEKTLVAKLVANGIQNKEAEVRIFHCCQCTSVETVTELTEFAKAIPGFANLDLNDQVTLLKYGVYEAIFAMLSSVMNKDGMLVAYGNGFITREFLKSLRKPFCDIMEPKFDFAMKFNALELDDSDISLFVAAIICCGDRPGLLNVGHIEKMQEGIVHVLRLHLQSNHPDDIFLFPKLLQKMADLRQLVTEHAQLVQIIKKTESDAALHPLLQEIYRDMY
Nuclear receptor subfamily 1 group I member 2 (Rattus norvegicus), sequence (Q9R1A7 whole entry, looked up): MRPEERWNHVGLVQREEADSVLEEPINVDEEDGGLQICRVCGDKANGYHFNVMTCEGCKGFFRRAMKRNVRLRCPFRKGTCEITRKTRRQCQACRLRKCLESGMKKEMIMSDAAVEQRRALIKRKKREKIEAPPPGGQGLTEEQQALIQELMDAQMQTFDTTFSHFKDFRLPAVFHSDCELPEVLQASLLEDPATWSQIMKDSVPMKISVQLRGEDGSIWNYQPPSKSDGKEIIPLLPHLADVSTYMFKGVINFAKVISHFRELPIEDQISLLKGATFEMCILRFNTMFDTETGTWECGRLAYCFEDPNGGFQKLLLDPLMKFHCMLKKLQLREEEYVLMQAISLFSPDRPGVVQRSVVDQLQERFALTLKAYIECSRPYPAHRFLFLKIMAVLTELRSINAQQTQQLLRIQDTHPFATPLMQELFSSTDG
Nucleoprotein (Lymphocytic choriomeningitis virus (strain Armstrong)), sequence (P09992 whole entry, looked up): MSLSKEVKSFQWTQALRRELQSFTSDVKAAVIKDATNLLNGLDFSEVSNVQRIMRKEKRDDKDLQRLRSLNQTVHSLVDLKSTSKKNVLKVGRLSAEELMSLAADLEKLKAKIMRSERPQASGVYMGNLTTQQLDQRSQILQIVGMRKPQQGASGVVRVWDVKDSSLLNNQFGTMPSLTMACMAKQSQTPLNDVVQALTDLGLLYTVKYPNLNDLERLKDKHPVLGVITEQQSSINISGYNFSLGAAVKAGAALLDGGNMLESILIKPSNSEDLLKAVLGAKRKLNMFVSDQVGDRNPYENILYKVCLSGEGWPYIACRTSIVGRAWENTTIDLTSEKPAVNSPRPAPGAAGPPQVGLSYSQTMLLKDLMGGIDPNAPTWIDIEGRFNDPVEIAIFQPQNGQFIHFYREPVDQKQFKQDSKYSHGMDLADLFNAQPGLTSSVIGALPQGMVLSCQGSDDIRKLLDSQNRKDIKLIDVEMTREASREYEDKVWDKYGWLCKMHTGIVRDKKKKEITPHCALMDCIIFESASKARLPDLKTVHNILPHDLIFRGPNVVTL
Glutathione peroxidase 1 (Homo sapiens), sequence (P07203 whole entry, looked up): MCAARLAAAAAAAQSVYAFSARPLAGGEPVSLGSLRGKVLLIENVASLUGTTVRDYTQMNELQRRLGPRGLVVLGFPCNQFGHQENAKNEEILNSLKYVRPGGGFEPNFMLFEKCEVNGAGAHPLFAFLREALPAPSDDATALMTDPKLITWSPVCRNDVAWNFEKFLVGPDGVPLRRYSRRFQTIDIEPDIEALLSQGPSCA
Nuclear receptor ROR-gamma (Homo sapiens), sequence (P51449 whole entry, looked up): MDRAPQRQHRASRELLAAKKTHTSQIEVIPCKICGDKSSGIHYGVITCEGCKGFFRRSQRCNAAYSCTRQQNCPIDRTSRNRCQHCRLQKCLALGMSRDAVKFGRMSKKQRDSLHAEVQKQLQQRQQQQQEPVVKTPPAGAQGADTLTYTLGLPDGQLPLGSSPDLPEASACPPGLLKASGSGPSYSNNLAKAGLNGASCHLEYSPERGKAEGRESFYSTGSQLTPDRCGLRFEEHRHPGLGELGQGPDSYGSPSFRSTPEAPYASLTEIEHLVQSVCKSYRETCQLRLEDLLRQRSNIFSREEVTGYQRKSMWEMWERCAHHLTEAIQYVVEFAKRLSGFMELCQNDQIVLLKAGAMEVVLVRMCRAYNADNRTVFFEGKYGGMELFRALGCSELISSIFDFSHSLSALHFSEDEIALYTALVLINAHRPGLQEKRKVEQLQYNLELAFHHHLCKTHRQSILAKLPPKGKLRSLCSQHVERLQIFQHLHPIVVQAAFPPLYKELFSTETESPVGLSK
Voltage-gated inwardly rectifying potassium channel KCNH2 (Homo sapiens), sequence (Q12809 whole entry, looked up): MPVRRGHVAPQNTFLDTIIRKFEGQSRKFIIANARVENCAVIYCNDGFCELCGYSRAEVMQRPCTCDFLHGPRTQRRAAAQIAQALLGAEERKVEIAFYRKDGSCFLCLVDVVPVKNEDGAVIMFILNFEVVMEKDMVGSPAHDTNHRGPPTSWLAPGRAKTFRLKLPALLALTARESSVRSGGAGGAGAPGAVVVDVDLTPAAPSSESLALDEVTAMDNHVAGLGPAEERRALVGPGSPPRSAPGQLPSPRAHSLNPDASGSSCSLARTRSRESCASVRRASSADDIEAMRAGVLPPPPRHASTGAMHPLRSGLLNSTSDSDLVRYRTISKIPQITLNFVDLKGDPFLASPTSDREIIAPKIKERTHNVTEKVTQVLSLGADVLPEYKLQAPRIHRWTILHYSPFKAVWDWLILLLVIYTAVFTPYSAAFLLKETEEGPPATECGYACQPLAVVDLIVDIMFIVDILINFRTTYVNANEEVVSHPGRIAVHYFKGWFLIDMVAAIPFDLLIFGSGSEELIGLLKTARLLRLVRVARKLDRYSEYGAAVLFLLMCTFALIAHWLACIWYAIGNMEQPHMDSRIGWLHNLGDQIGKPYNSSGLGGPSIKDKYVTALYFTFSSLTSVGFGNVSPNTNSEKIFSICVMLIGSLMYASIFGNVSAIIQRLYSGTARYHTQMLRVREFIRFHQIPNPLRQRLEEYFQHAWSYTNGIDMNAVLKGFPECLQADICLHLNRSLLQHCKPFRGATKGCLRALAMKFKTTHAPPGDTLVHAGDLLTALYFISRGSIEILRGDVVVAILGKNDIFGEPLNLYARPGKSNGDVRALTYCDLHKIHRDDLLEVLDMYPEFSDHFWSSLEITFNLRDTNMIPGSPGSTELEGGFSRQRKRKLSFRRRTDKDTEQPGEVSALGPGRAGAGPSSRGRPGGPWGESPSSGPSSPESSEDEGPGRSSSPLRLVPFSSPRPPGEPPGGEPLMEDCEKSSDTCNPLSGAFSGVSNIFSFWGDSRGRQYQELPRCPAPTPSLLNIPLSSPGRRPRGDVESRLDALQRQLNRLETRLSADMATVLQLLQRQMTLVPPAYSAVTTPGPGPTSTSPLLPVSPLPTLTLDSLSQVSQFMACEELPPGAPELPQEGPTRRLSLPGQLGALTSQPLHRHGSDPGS
Phospholipid hydroperoxide glutathione peroxidase GPX4 (Homo sapiens), sequence (P36969 whole entry, looked up): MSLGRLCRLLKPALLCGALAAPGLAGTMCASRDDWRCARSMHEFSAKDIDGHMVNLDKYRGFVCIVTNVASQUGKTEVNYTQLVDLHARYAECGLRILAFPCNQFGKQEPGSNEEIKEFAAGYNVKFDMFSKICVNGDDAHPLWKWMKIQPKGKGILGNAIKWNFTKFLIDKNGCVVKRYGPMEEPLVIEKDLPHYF
Tumor necrosis factor (Homo sapiens), sequence (P01375 whole entry, looked up): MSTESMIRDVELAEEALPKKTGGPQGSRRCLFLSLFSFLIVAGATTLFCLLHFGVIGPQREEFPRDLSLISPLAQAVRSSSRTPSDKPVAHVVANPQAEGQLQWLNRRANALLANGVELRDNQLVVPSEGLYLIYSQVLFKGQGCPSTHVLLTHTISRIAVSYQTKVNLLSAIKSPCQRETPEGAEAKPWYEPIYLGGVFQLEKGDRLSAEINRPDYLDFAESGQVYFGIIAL

Cc1ccccc1O
inactive: Potency [1] | activation [2] -4.62% and -1.52% | activation [3] 0.871% and 6.75% | Potency [4] | Potency [5] | outcome [6] | activation [7] -0.175% and -0.566% | max response [8] -1.66% and -0.689% | Potency [9] | Potency [10] | outcome [11] | max response [12] -2.37% and 9.1% | max response [13] -5.04% and -4.42% | outcome [14] | Potency [15] | Potency [16] | Potency [17] | Potency [18] | outcome [19] | Potency [20] | outcome [21] | Potency [22] | Potency [23] | Potency [24] | max response [25] 0.289% and -3.94% | outcome [26]
